Results: the supplement of paper PMC6555819

The sequences below were run on VDR:RXRa (NR concentration 270 nM, RXRa partner concentration 90 nM) (assay: PBM binding z-score (relative to random genomic background probes); higher = stronger binding; sequences stand for … in GC…GCGATTGACAGCGTAGAATGAAGG).
Experimental: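 Protein-binding microarray (Agilent 4x180K custom design, double-stranded 60-nt probes: 5' GC cap, 34-nt variable region, 24-nt constant primer region; full probe sequence given). Purified or IVT nuclear receptor:RXRα heterodimers (3:1 NR:RXRα, mostly 270:90 nM) or homodimers were incubated for 1 h in PBS with 2% milk and no ligand, then detected with Alexa488 antibodies. Fluorescence from o1-orientation probes (~5 replicates averaged) was converted to z-scores against 500 random hg19 background probes. Variable regions are seed direct-repeat (DR0–DR5) sites, all their single-nucleotide variants and half-site ablations.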

Q: For ACTATTAGTTGAGACGAGGGCGACCGATAGGTTG, which PBM binding z-score is on record?
A: The PBM binding z-score was 0.133.

Q: Which PBM binding z-score does the source give for AATACAGGGTCATCGTAGGCAAGAGTACGCACAG here?
A: Its PBM binding z-score is 5.23.

Q: How did the PBM binding z-score turn out when ATCTCTAAGTAAAGTTCAGTGAAAGATCGATAGA was run?
A: The PBM binding z-score was 1.67.

Q: CGGCCAAGGTCAAGGTCAGTGAAAGAGACTCGAA was tested. Which PBM binding z-score did it give?
A: Its PBM binding z-score is 4.68.

Q: TAGCCTAGGTCATGCGAGCCAGTATAGTGTCGGC was tested. Which PBM binding z-score did it give?
A: Its PBM binding z-score is 1.92.

Q: How did the PBM binding z-score turn out when AGAATGAGGTTATTAAGCTCAGGGAATTGCGGTC was run?
A: Its PBM binding z-score is 1.38.

Q: Which PBM binding z-score does the source give for TCTGCTAGGTCAACGATGGGCAGCTAATCTGCTA here?
A: Its PBM binding z-score is 0.993.

Q: Which PBM binding z-score does the source give for TCTAGCAGGCCAGAGGGTCACCCAAGAGGTACGG here?
A: Its PBM binding z-score is 1.71.

Q: Which PBM binding z-score does the source give for ATCGAAAGGTCGTGAGGTGAGTATGCAGAAAGGC here?
A: Its PBM binding z-score is 3.57.

Q: With TCGAGTAGGTGAGTCGGGGCATTCAGCCAACATA as the sequence, how does the PBM binding z-score read?
A: Its PBM binding z-score is 1.68.

Q: TCATATAGGTAATATAGGTGAAAGTCGGCATCTA was tested. Which PBM binding z-score did it give?
A: The PBM binding z-score was 0.836.

Q: Which PBM binding z-score does the source give for GCTAGTTGGTCAGTAAAAGGTCACACGCCGGTCG here?
A: The PBM binding z-score was 3.87.

Q: How did the PBM binding z-score turn out when GCTTACGGGTAAAAGGTTATAGCATGAATAGAAT was run?
A: Its PBM binding z-score is 1.57.

Q: How did the PBM binding z-score turn out when TCGAGTAGGTTAGGGGCGTTCAGAATGGCGTCGA was run?
A: The PBM binding z-score was 0.157.

Q: How did the PBM binding z-score turn out when TCTAGCAGGACAGAGGGTCACTCAAGAGGTACGG was run?
A: The PBM binding z-score was 1.39.

Q: How did the PBM binding z-score turn out when GTAACAAGGTGAATAGGTCGTTGATGAGTAGGCG was run?
A: The PBM binding z-score was 1.22.

Q: Which PBM binding z-score does the source give for TCATATAGGTAAATGATAGGTGAAAGTCCGATCT here?
A: Its PBM binding z-score is 1.15.

Q: Which PBM binding z-score does the source give for ATCTCTAGGTAAGACTCAATTCAGTGAAGAACGC here?
A: Its PBM binding z-score is 0.199.

Q: How did the PBM binding z-score turn out when CCTGCTAGGTCAATGGTCGGCTAAAGCAGCTCGC was run?
A: The PBM binding z-score was 1.07.

Q: With CTCGAAAGGTCGTGCTCCGGTGAGTATACCAAAC as the sequence, how does the PBM binding z-score read?
A: Its PBM binding z-score is 3.48.

Q: With CAAACTAGTTCAAGGTCAAAGTCGGTTTGTGCCA as the sequence, how does the PBM binding z-score read?
A: The PBM binding z-score was 4.92.

Q: Which PBM binding z-score does the source give for GCTTGTAGATCCAGGTTAAGAAAGACTAAGCTAA here?
A: Its PBM binding z-score is -0.307.

Q: For ATATGTAGATTACATCCGGGTCATTCAGGCTATG, which PBM binding z-score is on record?
A: The PBM binding z-score was 3.34.

Q: How did the PBM binding z-score turn out when CTACCAAGGTGAACAAGGTCGCTGATTACTATTC was run?
A: Its PBM binding z-score is 5.5.

Q: Which PBM binding z-score does the source give for TGAATGAGGTTATATGATCAGGGAACGTTGCAAA here?
A: The PBM binding z-score was 1.33.

Q: With AGAACGAGGGCACGATGAGTTGATAGCAGAGTAG as the sequence, how does the PBM binding z-score read?
A: The PBM binding z-score was 2.32.

Q: For GCTGCTAGGTCAACTGATGGTCCGCTAAAGCTCG, which PBM binding z-score is on record?
A: The PBM binding z-score was 1.31.

Q: GGAACCAGGGCAAAGTTGATAGCATCTGTCGACG was tested. Which PBM binding z-score did it give?
A: Its PBM binding z-score is 0.607.

Q: How did the PBM binding z-score turn out when CCTTACGGGTCACGAGGTTATAGTACGACGAGCG was run?
A: Its PBM binding z-score is 5.35.

Q: Which PBM binding z-score does the source give for CCGAGTAGGTTATGGGGCATTAAGGCAACGGTGA here?
A: Its PBM binding z-score is 0.259.

Q: For CAAACTAGGTTACAGAGGTCAAAGTCCGTGCGTA, which PBM binding z-score is on record?
A: Its PBM binding z-score is 7.06.

Q: How did the PBM binding z-score turn out when CCTTATGGGTCACTCCAGGTTATAGCATCGGAGT was run?
A: Its PBM binding z-score is 3.33.

Q: How did the PBM binding z-score turn out when TCTAGTTGGTCACGGACGTCACACACGACGGGTA was run?
A: The PBM binding z-score was 0.743.

Q: How did the PBM binding z-score turn out when CGGACTGGGGCAAGGTTACCATAACGCACAGCCA was run?
A: Its PBM binding z-score is 0.267.

Q: How did the PBM binding z-score turn out when ATCGAAAGATCGTGAGGTGAGTATACAGAAAGGC was run?
A: Its PBM binding z-score is -0.0654.

Q: TCTAGTTGGTCGAAGGTCACACACTCGAAATGCG was tested. Which PBM binding z-score did it give?
A: Its PBM binding z-score is 3.37.

Q: How did the PBM binding z-score turn out when CGAACCAGGTCATCCAGGACAGTGAATACATTGA was run?
A: The PBM binding z-score was 5.42.

Q: Which PBM binding z-score does the source give for GCATATAAGTAATACAAGGTGAAAGTCCGATTGT here?
A: The PBM binding z-score was 0.0691.

Q: With GCTTACGGGTCAAACGTTATAGCATGAATAGAAT as the sequence, how does the PBM binding z-score read?
A: The PBM binding z-score was 3.74.

Q: How did the PBM binding z-score turn out when ACGATTAGTTGACTTAGGGCAACCGATACGACGC was run?
A: Its PBM binding z-score is 0.161.
